Insulin prom inh: inhibitors of insulin promoter-driven GFP, primary screen, imaging, TRM-6 cells (human fetal islet line), eGFP reporter, cell count; reporter expression induced with tamoxifen; inhibition, % at 2 µM; actives 0.9% (n = 130,000); AID 1273, 2008;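 active = inhibition above the mean plus 3 SD, with well images judged a real hit on visual review, cut at about 60% in these data, passing the limit was not always enough; inconclusive = inhibition over the cutoff but images rejected on review; inactive = inhibition not above the cutoff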
WT yeast gro inh: growth inhibition of WT strain, primary screen, mitochondrial fusion inhibitor project, WT and mutant strains, chemical genetic; mitochondrial fusion phenotypic screen; inhibition, % at 10 µM; actives 2.1% (n = 190,000); in the data active = inhibition above about 58%; tested in S. cerevisiae
Lmaj promast: Leishmania major promastigote growth inhibition, primary screen; AID 1063, 2008; inhibition, % at 10 µM; Leishmania major promastigotes, resazurin fluorescence viability; actives 9% (n = 200,000); in the data active = inhibition above about 50%;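 also: promastigotes grown with compound for 44 hours at 28 °C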
Ins promoter up: insulin promoter activators in MIN6 cells, imaging, high-content screening, mouse beta cells; MIN6 insulin promoter-GFP reporter; stronger effect = higher value; z-score at 5 µM; actives 0.3% (n = 190,000); AID 1625, 2009;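 active = z-score above 3 at 5 µM with at least 500 cells counted in the well; inconclusive = wells under 500 cells, flagged as cytotoxic or low count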
Autophagy mod: autophagy modulators in MEF cells, primary screen, imaging, high-content, MEF GFP-LC3; MEF GFP-LC3 puncta imaging; test concentration mostly 10 µM; calls only at 10 µM (by protocol); actives 0.98% (n = 190,000); AID 463193, 2010;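 active = percentage of spot-positive cells more than 3 SD above its plate mean, without a fluorescence outlier flag or 80% toxicity; inconclusive = no clear call, values can overlap the other calls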
Large screens that a line does not name were inactive. Rows were chosen to be rich in hits. Some 11% of all compounds tested hit in one or more screens of this group.

COc1cc(OC)cc(-c2cc3nc4c(c(N5CCN(c6ncccn6)CC5)n3n2)CCCC4)c1	Lmaj promast 52 (no result: Insulin prom inh)
Cc1onc(-c2ccccc2Cl)c1C(=O)NCCCN1CCOCC1	Lmaj promast 53 (no result: Insulin prom inh)
CCCC(=O)Nc1ccc(C(=O)NNC(=S)NC(=O)c2cccs2)cc1	Lmaj promast 99 (no result: Ins promoter up)
COc1cccc(CSc2nc3cc4c(cc3cc2C)OCCO4)c1	Lmaj promast 57.2
C/C(=N\NC(=O)CNC(=O)c1ccc2c(c1)OCO2)c1ccco1	Lmaj promast 53
Clc1cccc(-c2cc3nc4c(c(N5CCNCC5)n3n2)CCCC4)c1	Lmaj promast 101, Autophagy mod active (no result: Ins promoter up)
Nc1nn(-c2ccccc2)nc1C(=O)OCc1ccccc1F	none
OC1CCN(c2c3c(nc4cc(-c5cccc(F)c5)nn24)CCCC3)CC1	none (no result: Insulin prom inh)
COc1ccc(C/C(N)=N/OC(=O)C(c2ccccc2)c2ccccc2)cc1OC	Lmaj promast 65
CN1CCN(C(=O)CCn2nc(-c3ccccc3)c3ccccc3c2=O)CC1	Lmaj promast 54
CCOC(=O)c1ccc(N2NC(=O)/C(=C/c3ccc(OC(=O)c4ccco4)c(OC)c3)C2=O)cc1	Lmaj promast 61
Cc1cccc(-n2c(C)cc(/C=N/NC(=O)c3cccc([N+](=O)[O-])c3C)c2C)c1	Lmaj promast 64
C(=N\N1CCN(Cc2ccccc2)CC1)/c1ccc(-c2ccccc2)cc1	none
CCN(CC)C(=S)Nc1ccc([N+](=O)[O-])cc1	Lmaj promast 59
CCOC(=O)c1ccc(N2C(=O)CC(N3CCC(C(N)=O)(N4CCCCC4)CC3)C2=O)cc1 (stereo not drawn)	Autophagy mod active (no result: Ins promoter up)
C=CCc1c(C)nc2ccc(C(=O)OCC)cc2c1Cl	none (no result: Insulin prom inh)
Cn1cc(CN2CCC(O)CC2)c(-c2ccc(Oc3ccccc3)cc2)n1	Lmaj promast 81 (no result: Insulin prom inh)
CCc1nnc2n1N=C(c1ccc(-c3cc(Cl)ccc3Cl)o1)CS2	Autophagy mod active (no result: Insulin prom inh)
CCOC(=O)c1c(C)n(C)c2ccc(OCC(O)CNC(CC)CO)cc12 (stereo not drawn)	none
CC(=O)N1N=C(c2cccc([N+](=O)[O-])c2)OC1c1ccc(Cl)cc1Cl (stereo not drawn)	none (no result: Insulin prom inh)
COc1cccc(C(CC(=O)Nc2cccc3ccccc23)NC(=O)c2ccccc2)c1 (stereo not drawn)	none
c1cc2c(cc1OCCNC1CCCC1)CCC2	Lmaj promast 76 (no result: Insulin prom inh)
CC(=O)Nc1ccc(S(=O)(=O)NCC(=O)OCC(=O)NC23CC4CC(CC(C4)C2)C3)cc1	Lmaj promast 51
CCOc1ccc(/C=C/c2c([N+](=O)[O-])c(=O)n(C)c(=O)n2C)cc1	Lmaj promast 65 (no result: Insulin prom inh)
CCC(=O)n1nc(-c2ccc(Cl)cc2)nc1NCc1ccccc1	Autophagy mod active (no result: Insulin prom inh)
CCOc1ccc(Cl)cc1S(=O)(=O)N1CCN(c2ccc(F)cc2)CC1	none
CC(C)(C)NC(=O)C(c1c[nH]c2ccccc12)N(C(=O)Cn1nnc(-c2ccc(F)cc2)n1)c1cccc(O)c1 (stereo not drawn)	none (no result: Insulin prom inh)
CCOC(=O)COc1cccc2c(=O)n(CC(=O)NCCc3ccc(OC)c(OC)c3)ccc12	Ins promoter up 3.6
Cc1cc(C)n2nc(C(=O)OCC(=O)c3c[nH]c4ccccc34)nc2n1	none
COCCCNC(=O)C1CCC(CNS(=O)(=O)c2ccc(C)cc2)CC1 (stereo not drawn)	none (no result: Insulin prom inh)
O=C(Oc1ccc(Br)cc1C(=O)/C=C/c1ccccc1F)c1ccco1	Lmaj promast 100 (no result: WT yeast gro inh, Ins promoter up)
Cc1cccc(NC(=S)NC2CC3CCCC(C2)N3Cc2ccco2)c1 (stereo not drawn)	Lmaj promast 62.5 (no result: Ins promoter up)
O=c1[nH]c2ccsc2c(=O)n1CCO	none (no result: Insulin prom inh, WT yeast gro inh, Lmaj promast, Autophagy mod)
COc1ccc(CCN(C(=S)Nc2ccccc2)C2CC(=O)N(c3ccccc3)C2=O)cc1 (stereo not drawn)	none
c1ccc2c(c1)nc(NCc1ccc3c(c1)OCO3)n2CCN1CCOCC1	none (no result: Insulin prom inh)
COc1ccc(N2CCN(c3nc4ccccc4nc3NS(=O)(=O)c3ccccc3)CC2)cc1	none (no result: Ins promoter up)
COc1ccccc1NC(=S)NC1CCCCC1	none
COc1ccc(NC(=O)c2ccc3c(c2)OCO3)cc1[N+](=O)[O-]	none (no result: Insulin prom inh)
Fc1ccc2[nH]c3c(N4CCN(c5ccccc5)CC4)ncnc3c2c1	none
O=C(O)CCC(=O)NNc1ccccc1[N+](=O)[O-]	none
COc1ccc(/C=C/C(=O)NC(=S)NNC(=O)Cc2cccs2)cc1OC	Lmaj promast 99
Cc1nc(N2CCN(C)CC2)c2sc(=S)n(-c3ccccc3)c2n1	none (no result: Ins promoter up)
CC(=O)C(Cc1cccc(F)c1)(Cc1cccc(F)c1)C(C)=O	none (no result: Insulin prom inh)
